Screening data (PubChem BioAssay)
T cruzi growth-1: T. cruzi proliferation inhibition | AID 624255 | T. cruzi beta-gal in NIH3T3, GalScreen luminescence, 90 h | inhibition, % at 8.34 µM | 5.9% of 77,000 active;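 active means mean inhibition above about 93%, with at least 55% of replicates each passing it, limit read from the data, passing the limit was not always enough; inconclusive means only one of those two conditions holds; inactive means neither condition holds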
C diff growth: blocks growth of Clostridium difficile. Clostridium difficile clinical isolate growth, OD600, 24 h; active compounds read low. 0.25% of 86,000 active. growth activity, negative = inhibition, % at 16 µg/mL (by protocol);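 active means mean growth activity at or below -80% and every replicate also at or below -80%; inconclusive means mean at or below -80% but some replicate above -80%; inactive means mean growth activity above -80%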;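 further: 0% = DMSO wells and -100% = levofloxacin 16 µg/mL wells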
Pf Dd2 growth: P. falciparum Dd2 growth inhibition | SYBR Green, 72 h; active compounds read low | activity change, % at 10 µM | 2.3% of 94,000 active | AID 1159554; in the data active means activity change below about -80%; inconclusive means no clear call, values can overlap the other calls
T cruzi growth-2: Trypanosoma cruzi proliferation inhibition; shares compounds with T cruzi growth-1; T. cruzi beta-gal in NIH3T3, GalScreen luminescence, 90 h; inhibition, % at 8.35 µM; 72% of 5,600 active;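 active means mean replicate inhibition above about 95% and at least 55% of replicates individually reaching it, limit read from the data; inconclusive means only one of the two criteria is met; inactive means neither criterion is met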
T cruzi growth-3: inhibitors of T. cruzi proliferation; T. cruzi beta-gal in NIH3T3, GalScreen luminescence, 90 h; 21% of 5,600 active; shares compounds with T cruzi growth-1; AID 651740; inhibition, % at 2.09 µM;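 active means mean inhibition above about 95%, with at least 55% of replicates also reaching it, limit read from the data; inconclusive means meets just one of the two conditions; inactive means meets neither condition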;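 further: plate controls were neutral control median for no effect and positive control median for full effect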
3T3 cytotox: NIH/3T3 (mouse) viability loss; shares compounds with T cruzi growth-1; NIH/3T3 viability, CellTiter-Glo ATP luminescence, 90 h; cytotoxicity (signal decrease), % at 8.35 µM; 14% of 5,600 active; AID 651742;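 active means mean signal decrease across replicates above about 35% based on untreated-well scatter, with enough replicates individually passing, limit read from the data; inconclusive means no rule stated though some were filed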;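 further: 0% = median of neutral control wells and 100% = median of positive control wells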
NIH3T3 tox 2: kills mouse NIH/3T3 fibroblasts. shares compounds with T cruzi growth-1. inhibition, % at 24.9 µM. AID 651744. NIH/3T3 viability, CellTiter-Glo ATP luminescence, 90 h. 56% of 5,600 active;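 active means mean loss of cell viability signal at or above a set limit, and enough replicates individually reaching it; inconclusive means meets only the mean limit or only the replicate share; inactive means meets neither condition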;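 further: 0% = median of neutral control wells and 100% = median of positive control wells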
* hit, by the source's call; ? = inconclusive; · = no result shown. A selection: hits, their analogues and other compounds. The true share with any hit is near 6.7%.

SMILES	T cruzi growth-1	C diff growth	Pf Dd2 growth	T cruzi growth-2	T cruzi growth-3	3T3 cytotox	NIH3T3 tox 2
CN(C)CC(=O)N1CCCCN2[C@@H](CO)[C@@H](c3ccc(-c4cccnc4)cc3)[C@@H]2C1	?	6	-59	?	30	3	-1
Cc1ccc(S(=O)(=O)Nc2ccc3c(c2)C(=O)N([C@H](C)CO)C[C@@H](C)[C@@H](CN(C)C)OCCCC[C@H](C)O3)cc1	42	-6	-45	·	·	·	·
C[C@@H]1CCCCO[C@H](CN(C)S(=O)(=O)c2ccccc2)[C@H](C)CN([C@H](C)CO)C(=O)c2cc(NC(=O)Cc3ccccc3)ccc2O1	·	·	-61	·	·	·	·
Cc1noc(C)c1S(=O)(=O)N(C)C[C@@H]1OCCCC[C@@H](C)Oc2ccc(NS(=O)(=O)c3ccc(Cl)cc3)cc2C(=O)N([C@H](C)CO)C[C@H]1C	103*	-7	-57	105*	71	19	1
CO[C@@H]1CN(C)C(=O)c2cc(NC(=O)NC(C)C)ccc2OC[C@H](C)N(C(=O)C2CCC2)C[C@@H]1C	39	·	-11	·	·	·	·
CC(C)C#Cc1ccc2c(c1)O[C@H](CN(C)CC1CCOCC1)[C@@H](C)CN([C@@H](C)CO)S2(=O)=O	102*	-2	-66	98*	93	18	105*
CN1c2ccc(-c3ccccc3)cc2[C@H]2[C@H](CCN2C(=O)Cc2ccccn2)[C@@H]1CO	113*	13	-3	103*	59	-41	-11
O=C(C[C@@H]1C[C@@H]2c3cc(NC(=O)Nc4ccc(C(F)(F)F)cc4)ccc3O[C@@H]2[C@H](CO)O1)NCc1ccc2c(c1)OCO2	45	2	0	·	·	·	·
CC(C)CC#Cc1ccc2c(c1)O[C@H](CN(C)C(=O)C1CCC1)[C@H](C)CN([C@H](C)CO)S2(=O)=O	84	14	-38	·	·	·	·
CCCC#Cc1ccc2c(c1)O[C@@H](CN(C)C(=O)NCCC)[C@@H](C)CN([C@@H](C)CO)S2(=O)=O	-51	-1	-40	·	·	·	·
N#C[C@@H]1[C@H](c2ccc(C3=CCCCC3)cc2)[C@H](CO)N1C(=O)c1cccc(F)c1	?	-18	10	107*	80	12	24*
COC(=O)N(C)C[C@H]1OCc2cn(nn2)CCCC(=O)N([C@@H](C)CO)C[C@H]1C	?	-1	-6	25	4	21	?
CC=Cc1ccc2n(c1=O)C[C@H]1[C@H](CO)[C@@H](C(=O)NCCc3ccncc3)N(CCC(F)(F)F)[C@@H]21 (mixture of isomers)	41	-1	7	·	·	·	·
CCCNC(=O)N(C)C[C@@H]1Oc2cc(-c3ccncc3)ccc2S(=O)(=O)N([C@@H](C)CO)C[C@H]1C	111*	-4	38	97*	85	2	10
N#Cc1cccc(-c2ccc([C@H]3[C@H](CO)N4CCCCN(C(=O)Nc5ccccc5)C[C@@H]34)cc2)c1	99*	31	-9	110*	64	46*	106*
C[C@H](CO)N1C[C@H](C)[C@H](CN(C)S(=O)(=O)c2cccc(F)c2)OCc2cn(nn2)CCCC1=O	-2	·	7	·	·	·	·
CC(C)CC#Cc1ccc2c(c1)O[C@@H](CN(C)C(=O)NC1CCCC1)[C@H](C)CN([C@H](C)CO)S2(=O)=O	123*	-6	-34	109*	73	7	94*
Cc1cccc(S(=O)(=O)N(C)C[C@@H]2OCc3ccccc3-c3c(n(C)c4ccccc34)C(=O)N([C@@H](C)CO)C[C@@H]2C)c1	100*	·	-86*	103*	87	-9	80*
C[C@@H]1CN([C@@H](C)CO)C(=O)c2cccc(NS(=O)(=O)c3ccc(Cl)cc3)c2O[C@@H]1CN(C)C(=O)Nc1ccc2c(c1)OCO2	48	3	-55	·	·	·	·
CC(C)CC#Cc1ccc([C@H]2[C@H](CO)N3CCCCN(C(=O)NC4CCCC4)C[C@@H]23)cc1	113*	-8	-35	93	87	43*	103*
CN1C(=O)c2cc(NC(=O)c3ccccc3F)ccc2OC[C@H]2O[C@H](CC(=O)NCc3ccc4c(c3)OCO4)CC[C@@H]21	37	42	-17	·	·	·	·
COc1cccc(-c2ccc3c(c2)[C@@H]2[C@@H](CCN2C(=O)C2CCOCC2)[C@H](CO)N3)c1	111*	6	-46	90	52	-15	-6
C[C@@H]1CCCCO[C@@H](CN(C)C(=O)Nc2ccccc2)[C@H](C)CN([C@@H](C)CO)C(=O)c2cc(NS(=O)(=O)c3ccccc3)ccc2O1	·	·	-26	·	·	·	·
CC(C)CC#Cc1ccc2c(c1)O[C@@H](CN(C)C(=O)C1CCC1)[C@H](C)CN([C@@H](C)CO)S2(=O)=O	106*	-5	-45	97*	104*	-3	42*
CCC(=O)N1CC[C@@H]2[C@@H](CO)N(C)c3ccc(-c4ccccc4F)cc3[C@@H]21	89	9	21	·	·	·	·
SMILES	T cruzi growth-1	C diff growth	Pf Dd2 growth	T cruzi growth-2	T cruzi growth-3	3T3 cytotox	NIH3T3 tox 2
COCCNC(=O)C[C@H]1C[C@H]2c3cc(NS(=O)(=O)c4ccccc4)ccc3O[C@H]2[C@@H](CO)O1	-4	·	23	·	·	·	·
CC(C)CC#Cc1ccc([C@@H]2[C@@H](CO)N3CCCCN(S(=O)(=O)c4ccc(F)cc4)C[C@H]23)cc1	55	18	-67	·	·	·	·
N#C[C@@H]1[C@@H](c2ccc(-c3ccc(F)cc3)cc2)[C@H](CO)N1C(=O)Cc1ccccc1	62	3	-19	·	·	·	·
CN(C)C(=O)C[C@@H]1CC[C@H](NC(=O)C2CC2)[C@H](CO)O1	·	-1	·	·	·	·	·
Cc1noc(C)c1S(=O)(=O)N(C)C[C@H]1Oc2ccc(NC(=O)CCC(F)(F)F)cc2CC(=O)N([C@H](C)CO)C[C@@H]1C	23	-1	16	·	·	·	·
C[C@@H]1CN([C@@H](C)CO)S(=O)(=O)c2ccc(C#Cc3ccccc3)cc2O[C@H]1CN(C)S(=O)(=O)c1cn(C)cn1	72	-8	-75	·	·	·	·
CN1[C@@H]2c3ccc(-c4ccccc4F)c(=O)n3C[C@@H]2[C@@H](CO)[C@@H]1C(=O)NCC(F)(F)F	23	-4	·	·	·	·	·
CCC(=O)N(C)C[C@@H]1Oc2ncc(-c3ccc(F)cc3)cc2C(=O)N([C@@H](C)CO)C[C@H]1C	2	-3	42	·	·	·	·
COc1ccc(CN(C)C[C@@H]2OCCCC[C@@H](C)Oc3ccc(NC(=O)NC(C)C)cc3C(=O)N([C@H](C)CO)C[C@H]2C)cc1	37	-3	-2	·	·	·	·
COc1cc(CN2CC3(CN(C(=O)c4ccc5c(c4)OCO5)C3)c3c(n(C)c4cc(OC)ccc34)[C@H]2CO)cc(OC)c1	·	3	-77	·	·	·	·
COc1cccc(NC(=O)C[C@@H]2CC[C@H]3[C@@H](COc4ccc(NC(=O)c5ccccc5F)cc4C(=O)N3C)O2)c1	35	-2	-24	·	·	·	·
C[C@@H]1CCCCO[C@H](CN(C)C(=O)CCC(F)(F)F)[C@@H](C)CN([C@H](C)CO)C(=O)c2cc(NS(=O)(=O)c3ccc(Cl)cc3)ccc2O1	88	-14	-22	·	·	·	·
C[C@H]1CN([C@@H](C)CO)C(=O)c2cccc(NC(=O)NC3CCCCC3)c2O[C@@H]1CN(C)Cc1ccncc1	12	0	-6	·	·	·	·
O=C(c1ccncc1)N1CCCCN2[C@H](C1)[C@@H](c1ccc(C#Cc3ccccn3)cc1)[C@@H]2CO	108*	1	15	105*	13	3	5
